For 84 compounds, Potency results are on record in PubChem BioAssay AID588855 (National Center for Advancing Translational Sciences (NCATS), 2011).

Screen size: about 410,000 compounds; about 5,000 (1.2%) were called active. Where a call stands in place of a potency, no number is given. Inconclusive results (about 13%) are left out. The call rests on the fitted dose curve; in most records, active means well fitted inhibition curve with a large enough effect; inconclusive means small, poorly fitted or top-dose-only effect; inactive means no such curve, though single readings can be large or run the other way. This excerpt belongs to a sample that is enriched for actives.
Potency means the concentration at half of the fitted maximal effect.

The assay can be described thus: qHTS for Inhibitors of TGF-b. Further: nearly all actives have a fitted effect of over 65% in size. The settings on record: HepG2 CAGA-GFP TGF-b/SMAD3 reporter, GFP fluorescence, 18 h, TGF-beta stimulated, 500 pg/mL final; series mostly up to 46.1 µM. The source says: TGF-b is a main component in the TGF-b signaling pathway which plays diverse roles in cellular and development pathways. TGF-b is the mediated by the transcription factors Smads. Although the Smad-dependent pathway is the primary canonical TGF-b signaling node, TGF-b1 can also activate alternative signaling pathways, including those involving MAPK (ERK, JNK and p38). This interaction may mediate or enhance Smad-dependent responses, or can exert Smad-independent effects. The complexity of this signaling cascade allows the TGF-b superfamily to perform unique, overlapping or redundant functions. We believe that targeting the TGF-beta pathway at the Smad-transcription factor level may eliminate the consequences of disrupting the entire pathway and offer specificity without affecting other signaling pathways. Smad3 is the primary transducer of TGF-b's signals and Smad3 regulates many functions attributed to TGF-b signaling. We hypothesize that Smad3 inhibitors will selectively eliminate Smad3-specific TGF-beta signals without undesired off-target effects. We aim to identify Smad3-small molecule antagonists using a quantitative high throughput screening (qHTS) approach.
A high-throughput assay was developed to screen the NIH Molecular Libraries Small Molecule Repository (MLSMR). This is a cell based assay, where TGF-b is tagged with GFP. A counterscreen is run that looks at cytotoxicity (please see summary AID).
MH087449NIH Chemical Genomics Center [NCGC]
NIH Molecular Libraries Probe Centers Network [MLPCN]
Assay Submitter (PI): Sushil Rane, National Institute of […]
Suspensions of trypsinized HEPG2 CAGA-GFP cells were dispensed into white, tissue culture-treated, solid 1536-well plates at 5uL/well (1000 cells/well final concentration) in DMEM medium supplemented with 1% FBS. Plates were incubated at 37 degrees C for 2 hours, after which 23 nL of compounds or DMSO were delivered to each well using a pin tool. One uL of recombinant TGF-beta in DMEM (1% FBS) was then dispensed (500 pg/mL final concentration), and plates were incubated at 37 degrees C for 18 hours. The plates were measured on an Acumen eX3 Explorer plate reader for GFP fluorescence (ex488/em500-530). GFP values were calculated by determining the mean GFP fluorescence of individual cells, and compiling these values for each well to determine a total well GFP signal. The %Activity was determined from the corrected fluorescence values. A titration of the known TGF-B inhibitor SB431542 was included to monitor plate performance, while unstimulated HEPG2 (-TGF-B) control wells were used to normalize %Activity of identified inhibitors; unstimulated wells corresponded to 100%Activity (full inhibition), while stimulated cell controls (+DMSO) were used to normalize 0%Activity (no inhibition).
Concentration-response curves were fitted to the signals arising from the resulting fluorescence. The concentration-effect curves were then classified based on curve quality (r2), response magnitude and degree of measured activity, and compounds were subsequently categorized based on their curve class.
(In general: qHTS replaces the single test concentration by a dilution series.)
`CCC(C)(O)C(=O)OC1C(=O)OC2CC3C(C)=CC(=O)C(O)C3(C)C3C4(O)OCC23C1C(C)C4O` (centres undefined): the Potency is 0.355 µM (active).
The entry for `CC12CCC(O)CC1CCC1C2CCC2(C)C(C(=O)CC(O)C(F)(F)F)CCC12` (centres undefined) is “inactive”; for `C[C@]12CCC3C(CC[C@H]4C[C@@H](O)CC[C@]34C)C1CC[C@@H]2O` (some centres undefined) it is “inactive”; for `COc1ccc(C2C=C(C)Oc3c2c(=O)oc2ccccc32)cc1OC` (centres undefined) it is “inactive”.
As to `COc1cc(C2c3cc4c(cc3C(O)C3COC(=O)C23)OCO4)cc(OC)c1OC` (centres undefined), the Potency result was “inactive”.
The entry for `Cc1nc2ccccn2c1P(=S)(N1CCCCC1)N1CCCCC1` is “inactive”; for `O=c1c2ccccc2nc(CBr)n1-c1ccc(Cl)cc1` it is “inactive”.
In the case of `O=C(COC(=O)Cc1ccccc1)Nc1ccc(F)cc1` it was “inactive”; in that of `O=C(Oc1ccc2c(c1)CCC2)N1CCOCC1`, “inactive”.
The entry for `CSCCC(c1nnnn1C(C)(C)C)N1CCC(n2c(=O)[nH]c3ccccc32)CC1` (centres undefined) is “inactive”.
Regarding `O=c1[nH]c(CN2CC=C(c3ccccc3)CC2)nc2scc(-c3cccs3)c12`, the Potency entry is “inactive”.
In the case of `O=Cc1cn(Cc2ccc(F)cc2Cl)c2ccccc12` it was 8.91 µM (active); in that of `CC1CCCCN1Cc1cccnc1` (centres undefined), “inactive”.
Regarding `Cc1ccccc1NC(=O)COC(=O)c1cc(C)n(C2CC2)c1C`, the Potency result is “inactive”.
The entry for `CNC(=S)N/N=C1\C2CN3CCN(C2)CC1(c1ccccc1)C3` is “inactive”; for `Cn1cc(/C=C/c2nc3ccccc3c(=O)n2-c2ccccc2)c2ccccc21` it is “inactive”.
The entry for `COc1ccc2c(c1)NP(=S)(c1ccccc1)N2` (centres undefined) is “inactive”; for `CC(C)(C)c1ccc(CN2C(=O)CN=C(c3ccccc3)c3ccccc32)cc1` it is 11.2 µM (active); for `COc1ccc2c(c1O)-c1cccc3c1[C@@H](C2)N(C)CC3` it is “inactive”.
On to `CC1=C(C(=O)Nc2ccccc2)S(=O)(=O)CCO1`, for which the Potency result is “inactive”.
`CC1(C)Cc2c(C#N)c(N3CCNCC3)nc(-c3ccco3)c2CS1`: the Potency entry is “inactive”.
Take `COc1ccc2cc1Oc1ccc(cc1)C[C@H]1c3cc(c(OC)cc3CCN1C)Oc1c(O)c(OC)cc3c1[C@H](C2)N(C)CC3`: the Potency is 7.94 µM (active).
Turning to `Cc1ncoc1C(=O)NCC1=C(c2cccc3ccccc23)C[C@@H]2CC[C@H]1N2Cc1ccco1`, the Potency result was “inactive”.
Regarding `c1ccc(N2Cc3ccccc3-n3nncc3C2)nc1`, the Potency entry is “inactive”.
Turning to `C[C@H]1CN([C@@H](C)CO)C(=O)CCCn2nncc2CO[C@H]1CN(C)C(=O)Oc1cccc2ccccc12`, the Potency result is “inactive”.
On to `COC(=O)C1=C(c2cc3ccccc3s2)C[C@@H]2CC[C@H]1N2C(=O)NCCO`, for which the Potency result was “inactive”.
In the case of `CN1CCN(/N=C/c2c[nH]c3ccccc23)CC1` it was “inactive”; in that of `O=C1CC(=O)N(Cc2ccccc2)C(=O)N1CCCCCCN1C(=O)CC(=O)N(Cc2ccccc2)C1=O`, “inactive”; in that of `CCOc1cccc(=NC2CCCCC2)c2c(C)[nH]c(C)c12`, 10 µM (active).
In the case of `COc1c(O)ccc2c1-c1c3c(cc4c1C(C2)N(C)CC4)OCO3` (centres undefined) it was “inactive”; in that of `CCC1(CC(C)c2ccccc2)C(=O)NC(=O)NC1=O` (centres undefined), “inactive”; in that of `CCCCC(=O)N/N=C/c1c(O)n(CC)c(=S)n(CC)c1=O`, 22.4 µM (active).
Regarding `CN(C)CC1Oc2ccccc2OC1(O)c1ccccc1` (centres undefined), the Potency is 2.82 µM (active).
The entry for `O=C(O)c1cc[c]([Sb](=[O])([OH])[OH])cc1[N+](=O)[O-]` is “inactive”.
In the case of `O=C(NCC1=C(c2ccc3ccccc3c2)C[C@@H]2CC[C@H]1N2Cc1ccco1)c1cccs1` it was “inactive”; in that of `O=P1(Oc2ccccc2)CC(O)C(O)C(COCc2ccccc2)O1` (centres undefined), “inactive”; in that of `CC(=O)C1(O)CCC2C3CCC4=C(Cl)C(=O)CCC4(C)C3CCC21C` (centres undefined), “inactive”.
Regarding `Cc1cccc(-n2c(O)c(C=NC34CN5CN(CN(C5)C3)C4)c(=O)[nH]c2=O)c1`, the Potency result is “inactive”.
In the case of `CN(C(=O)c1cccc(NC(=O)Cc2cccc([N+](=O)[O-])c2)c1)C1CCCCC1` it was 20 µM (active); in that of `Cc1ccc(OC(=O)N(C)C[C@@H]2OCc3cnnn3CCCC(=O)N([C@H](C)CO)C[C@@H]2C)cc1`, “inactive”.
`COc1ccc(C2NCc3ccc4c(c3-n3cccc32)OCO4)cc1OC` (centres undefined): the Potency entry is “inactive”.
Turning to `CCOc1ccc(CNC(=O)c2cccc(Nc3nc4ccccc4n4nnnc34)c2)cc1OC`, the Potency result is “inactive”.
The entry for `COC(=O)C1=C(c2ccc(OCc3ccccc3)cc2)C[C@@H]2CC[C@H]1N2C(=O)NCc1cccc(F)c1` is “inactive”; for `CO[C@H]1[C@@H](O)[C@@H](C)O[C@H](O[C@H]2[C@H](Oc3cccc4c(O)c5c(=O)oc6ccc(C)c7c(=O)oc(c34)c5c67)O[C@H](C)[C@H](O)[C@@H]2O)[C@@H]1O` it is “inactive”; for `CC(=O)c1ccc(OC(NC(=O)Cc2ccccc2)C(Cl)(Cl)Cl)cc1` (centres undefined) it is “inactive”.
In the case of `C[C@H]1CN([C@@H](C)CO)C(=O)CCCn2nncc2CO[C@H]1CN(C)C(=O)Oc1ccccc1` it was “inactive”; in that of `CC(C)CN1Cc2cc(N3CCCCC3)ccc2-n2nncc2C1`, “inactive”.
The figure for `Cc1cccc(Cn2cccc(C(=O)Nc3ccc4c(c3)OCCO4)c2=O)c1` is 10 µM (active); for `Cc1ccc(Oc2cnn(-c3ccccc3)c(=O)c2Br)cc1` it is “inactive”; for `O=C(N/N=C/c1c(O)n(Cc2ccccc2)c(=O)[nH]c1=O)c1ccccc1` it is “inactive”.
For `CCCCCCCCCCCCn1ccc(=N)cc1`, the Potency was 10 µM (active).
The entry for `CCN(CC)C(=O)c1ccc(NC(=O)c2sccc2-c2ccccc2)cc1` is “inactive”.
The entry for `CN(C)CCN(CC1CCCN(Cc2ccccc2F)C1)C(=O)Cc1ccc(F)c(F)c1` (centres undefined) is “inactive”; for `c1cc2c(c(NC3=NCCCS3)c1)CCCC2` it is “inactive”; for `COC1C(O)C(C)OC(OC2CCC3(C=O)C(CCC4C3CCC3(C)C(C5=CC(=O)OC5)CCC43O)C2)C1O` (centres undefined) it is 0.355 µM (active).
Regarding `CN(C)C(=O)Oc1ccc(NC(=O)N2CCOCC2)cc1`, the Potency entry was “inactive”.
As for `Cc1nnc(NC(=O)c2cccn(Cc3cccc(F)c3)c2=O)s1`, the Potency entry is “inactive”.
Regarding `COc1cc(C(c2c(O)c3ccccc3oc2=O)c2c(C)n(C)n(-c3ccccc3)c2=O)ccc1O` (centres undefined), the Potency result was “inactive”.
The entry for `CCn1cc(CN2CCCC(C(=O)c3cccc(C(F)(F)F)c3)C2)cn1` (centres undefined) is “inactive”; for `CC[C@H]1CN2CCc3cc(OC)c(OC)cc3[C@@H]2C[C@@H]1C[C@H]1NCCc2cc(OC)c(OC)cc21` it is 0.0891 µM (active); for `O=C(O)/C=C/c1ccc2c(c1)OCO2` it is “inactive”.
`ClCCN(CCCl)c1ccc(C=Nc2ccc(/C=C/c3ccnc4ccccc34)cc2)cc1`: the Potency result was “inactive”.
With `O=C(Cc1ccccc1)N1CCN(C2CCCCCC2)CC1`, the Potency entry was “inactive”.
The figure for `N#Cc1c(Cl)c(Cl)c(Cl)c(C#N)c1Cl` is 0.251 µM (active); for `CN(C)P(=S)(Nc1ccccc1)C(Cl)(Cl)Cl` (centres undefined) it is “inactive”.
Take `CCOC(=O)C(O)(c1ccc(N=Cc2ccccc2O)c(C)c1)C(F)(F)F` (centres undefined): the Potency result was “inactive”.
For `O=c1c2ccccc2[nH]c(=S)n1-c1cccc(Cl)c1`, the Potency entry is “inactive”.
In the case of `Cn1c(O)c(C=NCCCC(=O)O)c(=O)n(C)c1=O` it was “inactive”; in that of `COc1ccc2c(c1)[C@]13CCCCC1C(C2)N(C)CC3` (some centres undefined), “inactive”.
As for `COc1ccc(NC(=O)N2Cc3ccccc3-n3nncc3C2)cc1`, the Potency result is “inactive”.
The entry for `CCOC(=O)c1cccc(C2=C(CNC(=O)c3ccncc3)[C@H]3CC[C@@H](C2)N3Cc2ccccc2)c1` is “inactive”; for `CN(C)/C=C(\C=[N+](C)C)c1[nH]ncc1[N+](=O)[O-]` it is “inactive”.
The entry for `COc1ccccc1OC(=O)c1ccc(C)c(S(=O)(=O)N2CCOCC2)c1` is “inactive”.
In the case of `O=c1c2ccccc2nc(/C=C/c2ccc(F)cc2)n1-c1ccccc1O` it was 10 µM (active); in that of `C[C@]12CC[C@H](O)C[C@H]1CC[C@@H]1C2CC[C@]2(C)[C@@H](C3=CC(=O)OC3)[C@@H](O)C[C@]12O` (some centres undefined), 11.2 µM (active).
Regarding `CCOP(=S)(OCC)SCOC(=O)NCC(=O)OC`, the Potency entry was “inactive”.
In the case of `O=C1C2CCN(CC2)C1(CO)CO` it was “inactive”; in that of `CCOC(=O)CNC(=O)N1Cc2cc(N3CCCCC3)ccc2-n2nncc2C1`, “inactive”; in that of `CNC(=O)N(C)c1nnc(C(C)(C)C)s1`, “inactive”.
The entry for `Cc1nc2ccccc2c(=O)n1-c1ccc(Cl)cc1Cl` is “inactive”; for `CC(=O)NCC1=C(c2ccc3ccccc3c2)C[C@@H]2CC[C@H]1N2Cc1ccco1` it is “inactive”; for `CC(=O)Nc1ccc(CC#N)cc1` it is “inactive”.
The figure for `CC(=O)OC1C2(CC3N4C(=O)C5(CO)SSC4(CC31O)C(=O)N5C)OC(C)C(C)(C)C2=O` (centres undefined) is 0.794 µM (active).
As to `OC(Cn1c2ccccc2c2ccccc21)C[n+]1ccccc1` (centres undefined), the Potency entry was “inactive”.
